In PubChem BioAssay AID1347081 (National Center for Advancing Translational Sciences (NCATS), 2019):
Results filed as inconclusive are left out. Calls of active or inactive are those of the source. Calls come from the whole dose curve.

Assay: qHTS for Inhibitors of the Functional Ribonucleoprotein Complex (vRNP) of Lassa (LASV) Arenavirus: Viability assay - alamar blue signal for LASV Confirmatory Screen
Settings: LASV vRNP counter-screen cells; series mostly up to 53.9 µM
With `CC12C(=O)OC(=O)C1(C)C1CCC2O1` (centres undefined) the Potency was 3.85 µM (active). For `Nc1ccc([N+](=O)[O-])cc1O`, the Potency was 39.5 µM (active). In the case of `CCN(CC)C(=O)N[C@@H]1C=C2c3cccc4[nH]cc(c34)C[C@@H]2N(C)C1`, the Potency is reported as “inactive”. For `C=C(C)C1Cc2c(ccc3c2OC2COc4cc(OC)c(OC)cc4C2C3=O)O1` (centres undefined), the Potency was 0.0968 µM (active). With `Cc1ccc2c(c1)C1CN(C)CCC1N2` (centres undefined) the Potency was “inactive”. In the case of `O=C1c2ccccc2-n2c1nc1ccccc1c2=O`, the Potency is reported as 3.85 µM (active). For `CCn1c(-c2nonc2N)nc2cnc(Oc3cccc(NC(=O)c4ccc(OCCN5CCOCC5)cc4)c3)cc21`, the Potency was 8.63 µM (active). With `CCCCCC[C@H]1C(=O)O[C@H](C)[C@H](NC(=O)c2cccc(NC=O)c2O)C(=O)O[C@@H](C)[C@@H]1OC(=O)CC(C)C` the Potency was 0.0544 µM (active). With `CC1=C(C)C(=O)C(CCCCC#CCCCC#CCO)=C(C)C1=O` the Potency was 24.3 µM (active).
